This is one part of a sample in which hits are shown more often than they occur.
12-LOX inh = Primary qHTS assay for inhibitors of human arachidonate 12S-lipoxygenase (ALOX12): Round 2; AID 1671190, 2021; Potency, µM (doses to about 108 µM), inactives show at the top dose activity change, negative = inhibition, hits mostly inhibitors; 1.1% of 580,000 active; Polyunsaturated fatty acid lipoxygenase ALOX12 (Homo sapiens), P18054; purified 12hLO, xylenol orange hydroperoxide absorbance; note: potency is the fitted concentration of half-maximal effect
Target sequence (P18054 whole entry, looked up): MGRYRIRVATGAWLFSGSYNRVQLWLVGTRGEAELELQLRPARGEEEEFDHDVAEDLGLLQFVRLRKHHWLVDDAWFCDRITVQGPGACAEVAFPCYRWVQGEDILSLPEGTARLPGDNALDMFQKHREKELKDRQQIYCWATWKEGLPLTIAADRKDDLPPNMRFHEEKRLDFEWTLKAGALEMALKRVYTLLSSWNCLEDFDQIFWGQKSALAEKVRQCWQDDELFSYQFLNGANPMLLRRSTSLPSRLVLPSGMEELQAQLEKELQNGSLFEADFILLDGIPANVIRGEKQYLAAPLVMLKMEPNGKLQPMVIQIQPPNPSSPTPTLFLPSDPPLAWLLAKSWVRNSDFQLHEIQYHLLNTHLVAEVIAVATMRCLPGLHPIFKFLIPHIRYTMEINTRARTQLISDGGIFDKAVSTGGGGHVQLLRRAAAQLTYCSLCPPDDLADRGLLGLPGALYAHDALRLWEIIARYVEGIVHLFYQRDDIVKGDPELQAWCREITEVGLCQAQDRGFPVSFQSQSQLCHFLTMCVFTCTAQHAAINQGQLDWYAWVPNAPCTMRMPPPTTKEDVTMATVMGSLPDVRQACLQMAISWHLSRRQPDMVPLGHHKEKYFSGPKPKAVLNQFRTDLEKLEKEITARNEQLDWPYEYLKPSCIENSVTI
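Purified human 12hLO (150 nM final) in 25 mM Hepes, 0.01% Triton X-100, pH 7.0 was preincubated 15 min at room temperature with compound. Then 40 uM arachidonic acid was added, 30 min. Hydroperoxide was read by Fe-XO absorbance ratio 573/405 nm.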
HT1080-NT tox = qHTS for induction of synthetic lethality in tumor cells producing 2HG: qHTS for the HT-1080-NT fibrosarcoma cell line; HT-1080-NT fibrosarcoma viability, CellTiter-Glo ATP luminescence, 48 h; Potency, µM (doses to about 46.1 µM), without a hit: at the top dose activity, negative = less viability, most hits filed as cytotoxic; 1.6% of 360,000 active;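 note: NT is the 2HG producing partner of a matched IDH1 knockdown line; potency is the fitted concentration of half-maximal effect; 0% = DMSO-treated cells and -100% = media-only wells without cells; nearly all actives have a fitted effect of over 55% in size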
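Toxicity toward the 2HG-producing NT line was scored as %Activity, normalised to DMSO and no-cell wells, from CellTiter-Glo luminescence after 48 hours' treatment.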
IL-1B inflam inh = qHTS for Inhibitors of Inflammasome Signaling: IL-1-beta AlphaLISA Primary Screen; 4.7% of 360,000 active; AID 743279, 2014; THP-1 LPS/ATP IL-1B secretion, AlphaLISA, 16 h; stronger effect = lower value; activity change, % at 57.5 µM; in the data active = activity change below about -50%; inconclusive = mostly about -30% to -49%
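Secreted IL-1B measured by AlphaLISA bead assay after 16 h compound exposure of THP-1 cells; compounds (final up to 57.5 uM) added 1 h before LPS (250 ng/mL) and ATP (1.25 mM) stimulation; lower signal means less secretion.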
HT1080 IDH1KD tx = qHTS for induction of synthetic lethality in tumor cells producing 2HG: qHTS for the HT-1080-IDH1KD cell line; Potency, µM (top dose mostly 46.1 µM), for the others: top-dose activity, negative = toxicity, actives largely listed as cytotoxic; 2% of 360,000 active; HT-1080 IDH1 knockdown viability, ATP luminescence, 48 h;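 note: potency is the fitted concentration of half-maximal effect; 0% = DMSO wells and -100% = cell-free medium wells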
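Cytotoxicity counter-line: IDH1KD HT-1080, 48 h, CellTiter-Glo. Curves classed by r2, magnitude and activity.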
TDP1 cell CPT = qHTS for Inhibitors of human tyrosyl-DNA phosphodiesterase 1 (TDP1): qHTS in cells in presence of CPT. chicken DT40 Tdp1-/-;hTDP1 cells + 20 nM CPT, ATP luminescence, 48 h. 12% of 420,000 active. Potency, µM (top dose mostly 46.2 µM), for the others: at the highest dose activity change, negative = growth inhibition, hits mostly inhibitors; note: potency is the fitted concentration of half-maximal effect; nearly all actives have a fitted effect of over 55% in size
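Cell growth measured by CellTiter-Glo luminescence after a minimum 48 h, 37 C compound exposure with 20 nM CPT in Tdp1-knockout DT40 cells stably expressing hTDP1, seeded 400/well; qHTS titration format.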
DT40 TDP1 no CPT = qHTS for Inhibitors of human tyrosyl-DNA phosphodiesterase 1 (TDP1): qHTS in cells in absence of CPT; 15% of 420,000 active; DT40 Tdp1-/- hTDP1 cells, no CPT, ATP luminescence, 48 h; AID 686978, 2013; Potency, µM (titrated, usually from 46.2 µM), for inactives: at the highest dose activity change, negative = growth inhibition, hits mostly inhibitors; note: potency is the fitted concentration of half-maximal effect; nearly all actives have a fitted effect of over 55% in size
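Chicken DT40 Tdp1-/- cells stably complemented with human TDP1 were seeded at 400 cells/well with DMSO in place of 20 nM camptothecin. After compound pinning, cells grew at least 48 hr at 37 °C; viability read by CellTiter-Glo luminescence.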
* = called active by the depositor; [ ] = dose if it differs, or a comment. Unless noted, calls come from the whole dose curve; as a rule, active = well fitted curve in the direction sought with a large enough effect; inconclusive = small, poorly fitted or top-dose-only effect, or another doubt; inactive = no such curve, though single readings can be large; an effect the other way counts as inactive or inconclusive. Unless noted, % is set by controls: 0 for no effect and ±100 for the full control effect.

How did C/C=C/Cn1c(SCc2ccccc2Cl)nc2c1c(=O)[nH]c(=O)n2C do in these assays?
12-LOX inh: -23%

How did COc1ccc(C(C)(NC(C)=O)c2nc(-c3ccc(F)c(Cl)c3)cs2)cc1 (stereo unspecified) do in these assays?
12-LOX inh: inconclusive; HT1080-NT tox: inconclusive; IL-1B inflam inh: -27; HT1080 IDH1KD tx: inconclusive; TDP1 cell CPT: 18µM*; DT40 TDP1 no CPT: 23µM*

How did CCn1c2c(c(=O)n3ncc(C(=O)Nc4ccc(F)cc4Cl)c13)CN(Cc1ccc(OC)cc1)CC2 do in these assays?
12-LOX inh: inconclusive; TDP1 cell CPT: inconclusive; DT40 TDP1 no CPT: 23µM*

Results for CCSc1ccc([C@@H]2[C@H]3C(=O)N(C)C(=O)[C@H]3[C@]3(C(=O)OC)CCCCN23)cc1 ?
12-LOX inh: -9%; HT1080-NT tox: -24%; IL-1B inflam inh: 20; HT1080 IDH1KD tx: inconclusive; TDP1 cell CPT: inconclusive; DT40 TDP1 no CPT: 16µM*

How did COC(=O)CSc1nc(COc2ccccc2)nc2ccccc12 do in these assays?
12-LOX inh: inconclusive; HT1080-NT tox: 7%; IL-1B inflam inh: 6; HT1080 IDH1KD tx: 8%; TDP1 cell CPT: 13%; DT40 TDP1 no CPT: -10%

Results for CNC(=O)COC(=O)c1cc(-c2ccco2)nc2ccccc12 ?
12-LOX inh: inconclusive; HT1080-NT tox: 0%; IL-1B inflam inh: 17; HT1080 IDH1KD tx: -6%; TDP1 cell CPT: 15µM*; DT40 TDP1 no CPT: inconclusive

Results for Cc1cccnc1NC(=S)NC(=O)/C=C/c1ccco1 ?
12-LOX inh: 70%; HT1080-NT tox: 17%; IL-1B inflam inh: 7; HT1080 IDH1KD tx: 17%; TDP1 cell CPT: -17%; DT40 TDP1 no CPT: -18%

How did N#C/C(=C/c1cn(-c2ccccc2)nc1-c1cccc(OCc2ccccc2)c1)C(=O)NCCCn1ccnc1 do in these assays?
12-LOX inh: 1%; HT1080-NT tox: -28%; IL-1B inflam inh: -75*; HT1080 IDH1KD tx: inconclusive; TDP1 cell CPT: inconclusive; DT40 TDP1 no CPT: inconclusive

What do the screens show for `O=C(NCCc1nc(Cc2ccccc2)no1)c1ccc2nccn2c1`?
12-LOX inh: 53%

Results for CCOc1cc(/C=C\[N+](=O)[O-])ccc1OCC(=O)Nc1ccccc1C ?
HT1080-NT tox: 2.9µM*; IL-1B inflam inh: -21; HT1080 IDH1KD tx: 6.5µM*; TDP1 cell CPT: 0.92µM*; DT40 TDP1 no CPT: 0.58µM*

What do the screens show for `CN(Nc1cccc(Cl)c1)c1cccc(Cl)c1`?
12-LOX inh: 32µM*; HT1080-NT tox: -25%; IL-1B inflam inh: -11; HT1080 IDH1KD tx: inconclusive; TDP1 cell CPT: inconclusive; DT40 TDP1 no CPT: inconclusive

How did O=C(Nc1ccc(F)c(F)c1)c1cnn2c(C(F)F)cc(C3CC3)nc12 do in these assays?
12-LOX inh: 4%

Results for Cc1ccc(Cc2c(C)nn(-c3nc(C)c(C(=O)N4CCCCC4C)s3)c2C)cc1 (stereo unspecified) ?
12-LOX inh: -1%; TDP1 cell CPT: inconclusive; DT40 TDP1 no CPT: 15µM*

How did COc1ccccc1CNS(=O)(=O)c1ccc(F)cc1Br do in these assays?
12-LOX inh: 0%

Results for COc1ccc(NS(=O)(=O)c2cc(NC(=O)c3cc(F)c(F)cc3Cl)ccc2N2CCOCC2)cc1 ?
12-LOX inh: 400%; HT1080-NT tox: -15%; IL-1B inflam inh: -28; HT1080 IDH1KD tx: -25%; TDP1 cell CPT: inconclusive; DT40 TDP1 no CPT: -23%

What do the screens show for `O=C(OCc1ccccc1)c1cnc2ccccc2n1`?
12-LOX inh: 2%

What do the screens show for `O=C(CCS(=O)(=O)c1nc(-c2ccc3c(c2)OCO3)cc(C(F)(F)F)n1)Nc1ccc(F)cc1F`?
12-LOX inh: inconclusive; TDP1 cell CPT: inconclusive; DT40 TDP1 no CPT: 21µM*

What do the screens show for `c1ccc(-c2cc3c(N4CCN(c5ccccc5)CC4)ncnc3s2)cc1`?
12-LOX inh: -16%; HT1080-NT tox: -26%; IL-1B inflam inh: -30; HT1080 IDH1KD tx: -10%; TDP1 cell CPT: inconclusive; DT40 TDP1 no CPT: 18µM*

Results for Cn1nc(C(C)(C)C)cc1C(=O)NCc1cc(F)cc2c1OCOC2 ?
12-LOX inh: 424%; HT1080-NT tox: inconclusive; IL-1B inflam inh: 6; HT1080 IDH1KD tx: 10µM*; TDP1 cell CPT: 9.2µM*; DT40 TDP1 no CPT: 3.7µM*

How did O=C(Nc1ccc(N2CCN(C(=O)c3ccco3)CC2)cc1)c1ccc([N+](=O)[O-])cc1Cl do in these assays?
12-LOX inh: -1%; HT1080-NT tox: -26%; IL-1B inflam inh: -5; HT1080 IDH1KD tx: -18%; TDP1 cell CPT: inconclusive; DT40 TDP1 no CPT: 21µM*

Results for O=C(Nc1ccccc1F)c1ccc2c(=O)n(-c3ccccc3)cnc2c1 ?
12-LOX inh: 1%

What do the screens show for `Cc1nn(CCC(=O)NNC(=S)Nc2ccccc2)c(C)c1Br`?
12-LOX inh: -12%; HT1080-NT tox: inconclusive; IL-1B inflam inh: 3; HT1080 IDH1KD tx: 14%; TDP1 cell CPT: -14%; DT40 TDP1 no CPT: -26%

What do the screens show for `CC(C)CNS(=O)(=O)c1cc(C(=O)N2CC(C)OC(C)C2)c(Cl)cc1Cl` (stereo unspecified)?
12-LOX inh: 0%[57.4 µM]; HT1080-NT tox: 12%; IL-1B inflam inh: -1; HT1080 IDH1KD tx: -4%; TDP1 cell CPT: inconclusive; DT40 TDP1 no CPT: 23µM*

Results for Cc1ccccc1N1CCN(C(=O)c2ccc3c(c2)N(C)C2CCCCCN2C3=O)CC1 (stereo unspecified) ?
12-LOX inh: 11%

Assay outcomes (PubChem BioAssay)
